Assay [1] in a line: AP1 Signaling Pathway (AID 357).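 Note: ME-180 reporter cells stimulated with EGF at its EC50 level; % is set by controls: 0 for no effect and ±100 for the full control effect.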 Particulars: ME-180 (cervical carcinoma) AP-1-bla reporter, EGF-induced, beta-lactamase ratio, 5 h. In outline: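 AP-1-bla ME-180 cells, Opti-MEM + 0.5% dialyzed FBS, plated overnight 37 °C. Cpd titration + EC50 EGF, 5 h 37 °C. CCF4 2.5 h RT; ex 405, em 460/530 ratio → %activity, AC50.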
Assay [2] concerns the target Cytochrome P450 1A2 (Homo sapiens) (UniProt P05177). As to the kind of experiment: p450-cyp1a2 (AID 410; calls by dose curve; note: potency is the fitted concentration of half-maximal effect). The settings on record: recombinant CYP1A2, luciferin-ME demethylation, luminescence; series mostly up to 25.6 µM. In outline:
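O-Demethylation of luciferin 6' methyl ether by human CYP1A2 is monitored as luciferase luminescence. Substrate sits at Km (100uM); enzyme is 20nM. Values are scaled to 57 uM furafylline as maximal inhibition.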

Assay [3] in a line: NFAT Signaling Pathway (AID 444).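 Note: carbachol stimulus at about its EC50 of 1 µM final; % is set by controls: 0 for no effect and ±100 for the full control effect.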 Particulars: Jurkat NFAT-bla M1, carbachol, beta-lactamase ratio, 5 h; at 38 µM (top of the series). In outline: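 Read-out: CCF4 FRET ratio (460 nm/530 nm) after 1 h RT dye loading, used for %activity and AC50 from titration series. Cells: Jurkat NFAT-β-lactamase/M1 line, treated with compound plus 1 uM carbachol for 5 h, 37 °C.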

This passage reports activity change, negative = inhibition and Potency results from PubChem BioAssay (NCATS).

Where “and” joins values, the source holds several entries; their conditions need not be identical. Identical values can stand only once. Inconclusive results are not listed. Unmarked numbers belong to inactive results. Calls of active or inactive are those of the source. Unless noted, calls come from the whole dose curve; as a rule, active = well fitted curve in either direction with a large enough effect (not every such curve was filed as active); inconclusive = small, poorly fitted or top-dose-only effect, or another doubt; inactive = flat fitted curve, though single readings scatter.

Cytochrome P450 1A2 (Homo sapiens), sequence (P05177 whole entry, looked up): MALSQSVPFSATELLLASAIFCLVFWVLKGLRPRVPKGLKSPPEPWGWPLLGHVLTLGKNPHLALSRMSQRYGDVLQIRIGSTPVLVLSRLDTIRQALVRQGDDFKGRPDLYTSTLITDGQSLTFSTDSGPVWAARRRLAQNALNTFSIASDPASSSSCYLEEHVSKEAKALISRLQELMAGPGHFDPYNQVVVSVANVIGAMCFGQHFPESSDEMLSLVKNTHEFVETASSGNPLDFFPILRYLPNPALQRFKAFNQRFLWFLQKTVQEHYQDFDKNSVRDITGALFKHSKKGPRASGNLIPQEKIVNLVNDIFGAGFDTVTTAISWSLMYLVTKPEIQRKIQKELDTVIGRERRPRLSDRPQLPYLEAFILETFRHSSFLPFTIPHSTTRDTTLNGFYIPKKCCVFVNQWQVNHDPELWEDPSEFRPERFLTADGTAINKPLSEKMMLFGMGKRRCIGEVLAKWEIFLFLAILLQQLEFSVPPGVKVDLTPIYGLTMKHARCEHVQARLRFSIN

For the compound `CC1=C(CC(=O)O)c2cc(F)ccc2/C1=C\c1ccc(S(C)=O)cc1` (configuration not stated), the activity change, negative = inhibition was 6.13% in assay [1] (at 17.2 µM (top of the series)) and -0.0105% in assay [1] (at 38 µM (top of the series)). For the same compound, the Potency in assay [2] is 12.6 µM (active) and 3.98 µM (active).

With `OCCN1CCN(CCCN2c3ccccc3Sc3ccc(Cl)cc32)CC1`, the activity change, negative = inhibition in assay [1] (at 17.2 µM (top of the series)) is 25.4% and 10.4%; in assay [1] (at 38 µM (top of the series)), 7.4%.

Regarding `NC1CCN(c2cccc(Cl)n2)CC1`, in assay [3], the activity change, negative = inhibition was -6.65%.

Consider `CCCn1cnc2c1c(=O)n(CCCCC(C)=O)c(=O)n2C`, for which the activity change, negative = inhibition in assay [3] is 9.62%.
